Screening results (PubChem)
Sampled rows, rich in hits. Any-hit rate of the full collection: about 2.4%.
MBD2 inh: inhibitors of human MBD2 binding to methylated oligonucleotide. Q9UBB5. inhibition, % at 4.4 µM. TR-FRET. 370,000 tested, 0.31% active; in the data active = inhibition above about 13%
Target sequence (Q9UBB5 whole entry, looked up): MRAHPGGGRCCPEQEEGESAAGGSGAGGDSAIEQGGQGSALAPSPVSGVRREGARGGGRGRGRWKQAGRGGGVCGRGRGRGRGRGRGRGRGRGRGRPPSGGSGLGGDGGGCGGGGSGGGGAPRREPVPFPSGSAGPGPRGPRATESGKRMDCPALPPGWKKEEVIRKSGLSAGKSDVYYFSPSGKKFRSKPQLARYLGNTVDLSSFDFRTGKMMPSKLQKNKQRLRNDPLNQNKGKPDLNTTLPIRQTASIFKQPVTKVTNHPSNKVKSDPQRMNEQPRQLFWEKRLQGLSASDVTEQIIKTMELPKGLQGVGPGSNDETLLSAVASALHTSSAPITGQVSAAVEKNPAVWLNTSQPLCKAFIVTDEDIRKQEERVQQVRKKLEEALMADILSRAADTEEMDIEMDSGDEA
PLC-beta3 inh: PLC-beta3 (human) inhibition, primary screen; Purified PLC-beta3, fluorogenic substrate, fluorescence; AID 720704; Q01970; 370,000 tested, 0.18% active; inhibition, % at 12.2 µM
PLCg1 inh: blocks human PLC-gamma1 enzyme activity; inhibition, % at 12.2 µM; 370,000 tested, 0.84% active; purified PLC-gamma1, fluorogenic substrate, fluorescence; P19174; in the data active = inhibition above about 9.5%
UHRF1 MBD2 ctr: UHRF1 methyl-DNA binding inhibition; Q96T88; UHRF1 binding to methylated oligo, TR-FRET; inhibition, % at 4.4 µM; 370,000 tested, 0.75% active; AID 687016; in the data active = inhibition above about 21%;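 also: UHRF1 SRA domain binding a hemimethylated CpG hairpin DNA probe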
LEDGF integ inh: blocks HIV-1 LEDGF/p75-dependent DNA integration. TR-FRET IN-LEDGF/p75 DNA integration, Eu/Cy5. inhibition, % at 3.7 µM. 370,000 tested, 0.64% active;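 active = inhibition above the screen-wide mean plus 3 SD, cut at about 13% in these data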;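 also: signal is the Cy5 over europium emission ratio at 671 and 618 nm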
PLCg1 ctr: PLC-gamma1 inhibition, counter-screen for PLC-beta3 hits; shares compounds with PLCg1 inh; purified PLC-gamma1, fluorogenic substrate, fluorescence; inhibition, % at 12.3 µM; 3,300 tested, 3.1% active; AID 743258; in the data active = inhibition above about 9.5%
PLCb3 confirm: human PLC-beta3 inhibition, confirmation; shares compounds with PLCg1 inh; purified PLC-beta3, fluorogenic substrate fluorescence; AID 743261; 3,300 tested, 1% active; inhibition, % at 12.3 µM
Each line names hits and unclear results; the compound was inactive in the other large screens (follow-up assays come after a bar, where shown). Rule as the data show it, unless noted: active = inhibition above about 11%; inactive = the rest.

O=C(CN1C(=O)C2(OCCCO2)c2ccccc21)NCc1ccccc1Cl	none
Cc1cccc(N2C(=O)CS/C2=N\NC(=O)c2cccnc2)c1C	none
CN(Cc1cn(CC2CCCCC2)nn1)S(=O)(=O)c1ccccc1Br	none
Cc1cccc(CSc2nnc(-c3cnccn3)n2C)c1	PLCg1 inh 12 | PLCg1 ctr inactive | PLCb3 confirm inactive
COC(=O)[C@]1(CNC(C)=O)CC(=O)N(Cc2ccc(Cl)cc2)[C@@H]1c1ccc(OC)cc1	PLCg1 inh 11 | PLCg1 ctr inactive | PLCb3 confirm inactive
C=CCNC(=O)CN1CCC(c2nc3cc(C)c(C)cc3[nH]2)CC1	PLCg1 inh 12 | PLCg1 ctr inactive | PLCb3 confirm inactive
CCOc1ccc(CN2CCN(c3ncnc4scc(-c5ccccc5)c34)CC2)cc1	PLCg1 inh 10.0 | PLCg1 ctr inactive | PLCb3 confirm inactive
CCOC(=O)N1CCN(C(=O)C[C@H]2C[C@@]3(C(=O)OC)C(=C[C@H](C(C)C)O[C@@H]3C3CC3)N(Cc3cccc4ccccc34)C2=O)CC1	none
CS(=O)(=O)N1CCC(C(=O)NCc2ccc(Cl)cc2)CC1	PLCg1 inh 12 | PLCg1 ctr inactive | PLCb3 confirm inactive
O=C(NC1CCCC1)C(c1ccccc1)N(C(=O)c1ccco1)C1CCCC1 (stereo not drawn)	PLCg1 inh 9.9 | PLCg1 ctr inactive | PLCb3 confirm inactive
CC(=O)c1cccc(NC(=O)Cc2cccs2)c1	none
CCN1CCN(CCc2nc3cc([N+](=O)[O-])ccc3n2C)CC1	PLCg1 inh 12 | PLCg1 ctr inactive | PLCb3 confirm inactive
O=C(c1ccc(Cl)cc1[N+](=O)[O-])N1CCN(c2ccccn2)CC1	PLC-beta3 inh 11.9 | PLCg1 ctr inactive | PLCb3 confirm inactive
CCCCn1c(SCC(=O)Nc2cc(C)on2)nnc1-c1cccs1	none
Cn1c(=O)[nH]c(=O)c2c1nc(N1CCCCCC1)n2CCOc1ccccc1	PLCg1 inh 11 | PLCg1 ctr inactive | PLCb3 confirm inactive
COc1cccc(CC2(CO)CCCN(Cc3ccccc3Cl)C2)c1 (stereo not drawn)	none
O=C(NCc1cccc(Cl)c1)O[C@H]1CC[C@@]23CCCN2C(=O)CCC[C@H]3C1	none
CN(CC(=O)Nc1ccc(F)c(F)c1F)C1CCCCC1	PLCg1 inh 10 | PLCg1 ctr inactive | PLCb3 confirm inactive
CC(C)(C)C(=O)OCc1cn(-c2ccccc2)nn1	PLCg1 inh 11 | PLCg1 ctr inactive | PLCb3 confirm inactive
CC(=O)Nc1ccc(NC(=O)CSc2nc(N)c(NC(=O)c3ccco3)c(=O)[nH]2)cc1	PLCg1 inh 12 | PLCg1 ctr inactive | PLCb3 confirm inactive
COc1ccc(-n2nc(C(=O)NCc3ccco3)c3ccccc3c2=O)cc1	none
Cc1ccc(C(=O)c2cn[nH]c2-c2ccccc2O)cc1	PLCg1 inh 14 | PLCg1 ctr inactive | PLCb3 confirm inactive
COc1ccc(N2CCN(C(CNC(=O)C(=O)NCCC3=CCCCC3)c3ccco3)CC2)cc1 (stereo not drawn)	none
O=[N+]([O-])c1ccc(Sc2ncccn2)c([N+](=O)[O-])c1	PLCg1 inh 12 | PLCg1 ctr 10 | PLCb3 confirm inactive
O=C(NC1CCN(Cc2ccccc2)CC1)c1ccccc1	none
COCCNC(=O)C[C@H]1CC[C@H]2[C@@H](COc3ccc(NC(=O)Nc4cccc(F)c4)cc3C(=O)N2C)O1	none
CC(C)(C)N1C(=O)[C@H]2[C@@H](c3ccc(Br)cc3)N3C(=O)N(c4cccc(Cl)c4)C(=O)[C@@]3(Cc3ccccc3)[C@H]2C1=O	PLCg1 inh 10 | PLCg1 ctr inactive | PLCb3 confirm inactive
CCC(C)(C)NC(=O)C(c1ccc(OC)cc1)N(C(=O)CCC(=O)Nc1cc(C)on1)C1CC1 (stereo not drawn)	PLCg1 inh 11 | PLCg1 ctr inactive | PLCb3 confirm inactive
Cc1ccc(NS(=O)(=O)c2ccc(NC(=O)CSc3ccc(Cl)cc3)cc2)c(C)c1	PLCg1 inh 13 | PLCg1 ctr inactive | PLCb3 confirm inactive
CCCCCc1nnc(NC(=O)C2CCCO2)s1 (stereo not drawn)	none
O=C(Cn1cc(C(=O)C(F)(F)F)c2ccccc21)NCc1ccco1	none
COC(=O)C1=C(C)NC(=O)NC1c1ccccc1Cl (stereo not drawn)	PLCg1 inh 11 | PLCg1 ctr inactive | PLCb3 confirm inactive
CCCC[C@@H]1C(=O)N2N=C(c3ccccc3)c3ccccc3[C@H]2N2N=C(c3ccccc3)c3ccccc3[C@@H]12	none
O=[N+]([O-])c1ccc2[nH]cc(S(=O)(=O)N3CCN(c4cccc(Cl)c4)CC3)c2c1	PLCg1 inh 10 | PLCg1 ctr 14 | PLCb3 confirm inactive
COC(=O)[C@H](CC(C)C)N(CCc1cn(Cc2ccccc2)nn1)S(=O)(=O)c1ccccc1Br	none
CCOC(=O)[C@]12CCCC=C1N(CCc1ccc(OC)c(OC)c1)C(=O)[C@H](CC(=O)N1CCCC1)C2	PLCg1 inh 12 | PLCg1 ctr inactive | PLCb3 confirm inactive
Cc1cccc(NC(=O)COC(=O)CNC(=O)C2CCCCC2)c1	none
CC(=O)c1ccc2c(c1)C1C=CCC1C(c1ccncc1)N2 (stereo not drawn)	none
Oc1ccccc1C=NN=C1c2ccccc2-c2ccccc21	none
COc1cc(/C=N/NC(=O)c2cccnc2)ccc1OCC(=O)Nc1c(C)cc(C)cc1C	PLCg1 inh 10 | PLCg1 ctr inactive | PLCb3 confirm inactive
C=CCN(C(=O)CNC(=O)c1ccco1)C(C(=O)NC1CCCCC1)c1ccc(F)cc1 (stereo not drawn)	PLCg1 inh 10 | PLCg1 ctr inactive | PLCb3 confirm inactive
COc1ccc(C(CCN(Cc2ccc(OC)c(OC)c2)C(C)=O)C(C)C)cc1 (stereo not drawn)	PLCg1 inh 11 | PLCg1 ctr inactive | PLCb3 confirm inactive
Cc1ccc(-n2c(SCc3nc4ccccc4[nH]3)nnc2-c2ccccn2)cc1	none
COC(=O)c1c(NC(=O)COC(=O)[C@@H](NS(=O)(=O)c2cccc(Cl)c2)C(C)C)sc2c1CCC2	none
Cc1ccc2c(CSc3nncn3C)cc(=O)oc2c1C	PLCg1 inh 11 | PLCg1 ctr inactive | PLCb3 confirm inactive
COc1ccc(/C=C2\CCC(C3CCCC3)C2=O)cc1 (stereo not drawn)	PLCg1 inh 10.0 | PLCg1 ctr inactive | PLCb3 confirm inactive
C[C@@H](CO)N(Cc1cn(Cc2ccccc2)nn1)S(=O)(=O)c1ccc(F)cc1Br	none
CC(=O)Cn1c(N2CCC(Cc3ccccc3)CC2)nc2c1c(=O)[nH]c(=O)n2C	none
CCOC(=O)N1CCN(S(=O)(=O)N2CCCC(C(=O)NCCc3ccc(OCC)c(OCC)c3)C2)CC1 (stereo not drawn)	PLCg1 inh 12 | PLCg1 ctr inactive | PLCb3 confirm inactive
CC(C)(C)c1ccc(-c2nnc(SCc3ccccc3)n2Cc2ccco2)cc1	none
